Molecules are shown by their SMILES. About 83,000 compounds went through this panel and 20% of them were active in at least one assay; those are over-represented in the sample as a whole.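 The test compound was applied at a single concentration to cells in 96-well plates for 48 hours, and percent growth was recorded.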 A number with no mark means an inactive call. The source made the active and inactive calls. How the source made its calls: active means growth percent below 10; inactive means the rest.

Some test systems named below: SK-MEL-2 melanoma; EKVX NSCLC; SN12C renal; UO-31 renal; TK-10 renal; ACHN renal; CAKI-1 renal; A498 renal; CCRF-CEM leukemia; MOLT-4 leukemia.
What all share (test): NCI-60 one-dose screen, 48 h (100 = growth as untreated, 0 = no growth, -100 = all killed)
Conditions in all cases: 10 µM unless noted

In the case of `COc1cccc(C2CC(=O)Nc3cc4c(cc32)CCC4)c1OC` (stereo not given), the growth was 36.5% with SK-MEL-2 melanoma; 72.5% in the assay with EKVX NSCLC; 77.2% in the assay on SN12C renal; 59.7% with UO-31 renal; 70.1% in the assay with TK-10 renal; 82.3% in the assay with ACHN renal. Besides, the growth in the assay with CAKI-1 renal is 40.8%; with A498 renal, 62.9%; with CCRF-CEM leukemia, 3.82% (active); with MOLT-4 leukemia, 14.8%.
Turning to `Cc1ccccc1-c1cc(-c2ccc(Br)s2)[nH]c(=O)c1C#N`, the growth in the assay on SK-MEL-2 melanoma was 113%; in the assay on EKVX NSCLC it was 85.6%; in the assay with SN12C renal, 102%; with UO-31 renal, 83.3%; with TK-10 renal, 109%; with ACHN renal it was 101%. The growth is 88.1% in the assay on CAKI-1 renal, 106% in the assay with CCRF-CEM leukemia and 92.7% in the assay on MOLT-4 leukemia.
As for `COc1ccc2nc(-n3nc(C)cc3C)c(-n3nc(C)cc3C)nc2c1`, the growth is 111% with SK-MEL-2 melanoma; 91.7% in the assay on EKVX NSCLC; 104% in the assay on SN12C renal; 86.5% in the assay on UO-31 renal; 113% with TK-10 renal; 113% in the assay on ACHN renal. The growth in the assay with CAKI-1 renal is 93.4%; with A498 renal it was 96.7%; in the assay with MOLT-4 leukemia, 104%.
Regarding `Cc1ccc(N(CSc2ccc(Cl)cc2)CSc2ccc(Cl)cc2)cc1`, the growth with SK-MEL-2 melanoma was 86.2%; in the assay on EKVX NSCLC, 17.4%; with SN12C renal, 30.3%; in the assay on UO-31 renal, 22.1%; in the assay with TK-10 renal, 92.2%; with ACHN renal it was 66.6%. For the same molecule, the growth in the assay on CAKI-1 renal was 28.8%; in the assay with A498 renal it was -22.4% (active); in the assay with CCRF-CEM leukemia, -7.51% (active); with MOLT-4 leukemia it was -16.3% (active).
Turning to `CN1CCC(OC2c3ccccc3CCc3ccccc32)CC1`, the growth in the assay with SK-MEL-2 melanoma was 113%; in the assay on EKVX NSCLC, 84.9%; in the assay on SN12C renal, 93.9%; with UO-31 renal, 73.4%; in the assay on TK-10 renal, 89%; in the assay with ACHN renal, 97.5%. In addition, the growth was 75.4% in the assay on CAKI-1 renal, 77.9% in the assay with A498 renal, 94.1% in the assay with CCRF-CEM leukemia and 99.5% in the assay with MOLT-4 leukemia.
For `COc1cc(CNCCCN2C(=O)c3ccc4c5c(ccc(c35)C2=O)C(=O)N(CCCNCc2cc(OC)c(OC)c(OC)c2)C4=O)cc(OC)c1OC`, the growth in the assay with SK-MEL-2 melanoma was -71.8% (active); with EKVX NSCLC it was -72.9% (active); in the assay with SN12C renal it was -98.9% (active); in the assay on UO-31 renal, 4.39% (active); in the assay with TK-10 renal, -28.5% (active); in the assay on ACHN renal, -24.5% (active). Further, the growth is 36.9% with CAKI-1 renal, -11.5% (active) with A498 renal, 0.649% (active) in the assay on CCRF-CEM leukemia and -12.6% (active) with MOLT-4 leukemia.
Consider `COC(=O)CCC(=O)c1ccccc1`, for which the growth in the assay with SK-MEL-2 melanoma was 110%; in the assay on EKVX NSCLC, 89.7%; with SN12C renal it was 103%; in the assay with UO-31 renal, 118%; with TK-10 renal, 118%; with ACHN renal it was 106%. In addition, the growth in the assay on CAKI-1 renal was 96.8%; in the assay with A498 renal, 112%; in the assay on CCRF-CEM leukemia it was 101%; in the assay on MOLT-4 leukemia it was 101%.
As for `NS(=O)(=O)c1cc(Br)c2c(c1)S(=O)(=O)NCN2`, the growth in the assay with SK-MEL-2 melanoma is 102%; with EKVX NSCLC, 120%; in the assay with SN12C renal, 104%; in the assay on UO-31 renal, 96.7%; in the assay with TK-10 renal, 110%; with ACHN renal, 111%. The growth is 94.9% in the assay with CAKI-1 renal, 115% in the assay on A498 renal, 99.7% in the assay with CCRF-CEM leukemia and 87.5% in the assay with MOLT-4 leukemia.
For the molecule `Cc1cc(O)cc2c1[C@H]1CC[C@]3(C)[C@@H](O)CC[C@H]3[C@@H]1C=C2`, the growth with SK-MEL-2 melanoma was 86.4%; in the assay with EKVX NSCLC it was 105%; in the assay with SN12C renal it was 98.5%; in the assay on UO-31 renal it was 98.4%; in the assay with TK-10 renal, 102%; with ACHN renal, 96.7%. For the same molecule, the growth in the assay on CAKI-1 renal is 108%; in the assay with A498 renal it was 118%; in the assay on CCRF-CEM leukemia, 69.4%; in the assay with MOLT-4 leukemia, 79%.
For `CCCCc1ccc(NC(=O)C(F)(F)F)cc1`, the growth was 99% in the assay on SK-MEL-2 melanoma; 120% in the assay with EKVX NSCLC; 98.3% with SN12C renal; 83.8% with UO-31 renal; 95.4% with TK-10 renal; 102% in the assay with ACHN renal. For the same molecule, the growth is 105% in the assay with CAKI-1 renal, 84.1% in the assay with A498 renal and 74.9% in the assay on MOLT-4 leukemia.
Regarding `COc1ccc(OC)c(C2C(C#N)=C(N)Oc3cc(O)ccc32)c1` (stereo not given), the growth was 96.5% in the assay with SK-MEL-2 melanoma; 88.7% in the assay on EKVX NSCLC; 98% in the assay on SN12C renal; 81.7% in the assay on UO-31 renal; 91.1% in the assay on TK-10 renal; 94.4% in the assay with ACHN renal. For the same molecule, the growth was 73.5% in the assay with CAKI-1 renal, 92.2% in the assay with A498 renal, 88.2% with CCRF-CEM leukemia and 88.2% in the assay with MOLT-4 leukemia.
As for `Nc1cc(Br)c(-c2nnc(CCC(=O)c3nc4ccccc4[nH]3)o2)c(Br)c1`, the growth was 34.3% with SK-MEL-2 melanoma; 95.6% in the assay on EKVX NSCLC; 95.4% in the assay with SN12C renal; 47.4% with UO-31 renal; 101% in the assay with TK-10 renal; 102% with ACHN renal. The growth in the assay with CAKI-1 renal is 90.5%; with A498 renal, 71.7%; in the assay on MOLT-4 leukemia it was 68.2%.
Consider `CCCN(CCC)c1ccc(/C=C/c2ccc3cc(OCC)ccc3n2)cc1`, for which the growth in the assay on SK-MEL-2 melanoma is 88.2%; in the assay on EKVX NSCLC, 86.3%; in the assay with SN12C renal, 90.7%; with UO-31 renal, 71.8%; with TK-10 renal, 116%; in the assay with ACHN renal, 92.4%. Further, the growth with CAKI-1 renal was 85.1%; with A498 renal, 64.6%; in the assay with CCRF-CEM leukemia it was 63.4%; in the assay on MOLT-4 leukemia, 53%.
For the molecule `O=[N+]([O-])c1ccc2nc(N/N=C/c3ccc(O)cc3)sc2c1`, the growth with SK-MEL-2 melanoma is -0.896% (active); with EKVX NSCLC, 85.5%; in the assay with SN12C renal, 54.7%; in the assay with UO-31 renal, 27.5%; in the assay with TK-10 renal it was 54%; with ACHN renal, 47%. Besides, the growth in the assay with CAKI-1 renal is 23.2%; with A498 renal, 91.5%; in the assay on MOLT-4 leukemia, 24%.
